{"source": "the antibiotic and cytotoxicity screens of Wong et al. (2023)", "note": "Screen size: about 39,000 compounds; about 3,300 (8.5%) were called active. This is one part of a sample in which actives are shown more often than they occur."}
{"test_system": "HepG2", "experiment": "cytotoxicity call (relative viability < 0.9)", "conditions": "10 µM"}
{"smiles": "Cc1ccc(S(=O)(=O)N(C)C[C@@H]2OCCCC[C@@H](C)Oc3ccc(NC(=O)Nc4ccc(C(F)(F)F)cc4)cc3C(=O)N([C@@H](C)CO)C[C@@H]2C)cc1", "cytotoxicity call": "inactive"}
{"smiles": "C[C@H]1CN([C@@H](C)CO)C(=O)Cc2cc(NS(=O)(=O)c3cccs3)ccc2O[C@@H]1CN(C)Cc1ccc(Oc2ccccc2)cc1", "cytotoxicity call": "inactive"}
{"smiles": "C[C@@H]1CN([C@H](C)CO)C(=O)c2cccc(NC(=O)c3nc4ccccc4s3)c2O[C@H]1CN(C)Cc1ccc(C(F)(F)F)cc1", "cytotoxicity call": "inactive"}
{"smiles": "NC(=O)COc1ccccc1", "cytotoxicity call": "inactive"}
{"smiles": "COc1ccc(NC(=O)Nc2cccc3c2O[C@@H](CN(C)Cc2ccc(Oc4ccccc4)cc2)[C@@H](C)CN([C@@H](C)CO)C3=O)cc1", "cytotoxicity call": "active"}
{"smiles": "Cn1cnc(=N)c2[nH]cnc21", "cytotoxicity call": "inactive"}
{"smiles": "COc1ccccc1CN(C)C[C@H]1OCc2ccccc2-c2c(n(C)c3ccccc23)C(=O)N([C@H](C)CO)C[C@@H]1C", "cytotoxicity call": "active"}
{"smiles": "Cc1ccc(Nc2ncc3c(n2)N(C)C(=O)N(c2cc(NC(=O)c4cccc(C(F)(F)F)c4)ccc2C)C3)cn1", "cytotoxicity call": "active"}
{"smiles": "C[C@H]1CN([C@@H](C)CO)C(=O)c2cc(C#CCN(C)C)cnc2O[C@H]1CN(C)C(=O)c1cnccn1", "cytotoxicity call": "inactive"}
{"smiles": "O=C(C[C@@H]1CC=CCC[C@H](Cc2ccc(F)cc2)C(=O)OC[C@H](Cc2c[nH]c3ccccc23)NC1=O)N[C@@H](CO)Cc1ccccc1", "cytotoxicity call": "inactive"}
{"smiles": "C[C@@H]1CN([C@@H](C)CO)C(=O)c2cc(NC(=O)Nc3ccc(F)cc3)ccc2O[C@@H](C)CCCCO[C@@H]1CN(C)CC1CCCCC1", "cytotoxicity call": "active"}
{"smiles": "C[C@@H]1CCCCO[C@H](CN(C)C(=O)Nc2ccc(C(F)(F)F)cc2)[C@H](C)CN([C@H](C)CO)C(=O)c2cc(NC(=O)Nc3ccc(C(F)(F)F)cc3)ccc2O1", "cytotoxicity call": "inactive"}
{"smiles": "C[C@@H]1CN([C@H](C)CO)C(=O)c2cc(NC(=O)c3ccccc3)ccc2O[C@@H](C)CCCCO[C@H]1CN(C)C(=O)CCC(F)(F)F", "cytotoxicity call": "inactive"}
{"smiles": "C[C@@H]1CN([C@@H](C)CO)C(=O)c2cc(NS(=O)(=O)c3ccccc3)ccc2O[C@H]1CN(C)S(C)(=O)=O", "cytotoxicity call": "inactive"}
{"smiles": "C[C@@H]1CN([C@H](C)CO)C(=O)c2cc(NS(=O)(=O)c3ccc(Cl)cc3)ccc2O[C@H]1CN(C)C(=O)Nc1ccc(C(F)(F)F)cc1", "cytotoxicity call": "inactive"}
{"smiles": "C[C@@H]1CN([C@@H](C)CO)C(=O)c2cc(NS(=O)(=O)c3ccc(F)cc3)ccc2O[C@@H](C)CCCCO[C@@H]1CN(C)C(=O)Cc1ccccc1", "cytotoxicity call": "inactive"}
{"smiles": "C[C@@H]1CCCCO[C@H](CN(C)Cc2ccc(Cl)c(Cl)c2)[C@@H](C)CN([C@@H](C)CO)C(=O)c2cc(NC(=O)Nc3ccc4c(c3)OCO4)ccc2O1", "cytotoxicity call": "inactive"}
{"smiles": "C[C@@H]1CN([C@@H](C)CO)C(=O)Cc2cc(NC(=O)Nc3ccc4c(c3)OCO4)ccc2O[C@@H]1CN(C)Cc1ccc(Cl)c(Cl)c1", "cytotoxicity call": "inactive"}
{"smiles": "COc1ccc(C(=O)CCC(=O)O)c2ccccc12", "cytotoxicity call": "active"}
{"smiles": "COc1ccc(CN(C)C[C@H]2Oc3ccc(NS(=O)(=O)c4c(C)noc4C)cc3CC(=O)N([C@H](C)CO)C[C@H]2C)cc1", "cytotoxicity call": "inactive"}
{"smiles": "C[C@H]1CN([C@@H](C)CO)C(=O)c2cccc(NS(=O)(=O)c3ccc(Cl)cc3)c2O[C@@H]1CN(C)C(=O)Nc1ccc(C(F)(F)F)cc1", "cytotoxicity call": "inactive"}
{"smiles": "C[C@H]1CCCCO[C@H](CN(C)CC2CCCCC2)[C@@H](C)CN([C@@H](C)CO)C(=O)c2cc(NC(=O)Nc3ccc(F)cc3)ccc2O1", "cytotoxicity call": "active"}
{"smiles": "OCc1ncc[nH]1", "cytotoxicity call": "inactive"}
{"smiles": "F[C@H]1CCNC1", "cytotoxicity call": "inactive"}
{"smiles": "CCOC(=O)c1cc(C(=O)OCC)n(C)n1", "cytotoxicity call": "inactive"}
{"smiles": "Cc1ccc(S(=O)(=O)Nc2ccc3c(c2)C(=O)N([C@H](C)CO)C[C@H](C)[C@H](CN(C)Cc2ccc(C(F)(F)F)cc2)O3)cc1", "cytotoxicity call": "active"}
{"smiles": "COc1ccc(S(=O)(=O)Nc2ccc3c(c2)C(=O)N([C@@H](C)CO)C[C@H](C)[C@H](CN(C)CC2CCCCC2)OCCCC[C@@H](C)O3)cc1", "cytotoxicity call": "inactive"}
{"smiles": "COc1ccc(NC(=O)N(C)C[C@H]2Oc3c(NC(=O)c4ccc(-c5nccs5)cc4)cccc3C(=O)N([C@H](C)CO)C[C@H]2C)cc1", "cytotoxicity call": "inactive"}
{"smiles": "COc1ccc([Si](C)(C)[C@H]2[C@H](CC(=O)N(CCO)Cc3ccccc3)O[C@@]3(C(=O)N(Cc4cccc(N5CCOC5=O)c4)c4ccccc43)[C@@H]2C)cc1", "cytotoxicity call": "inactive"}
{"smiles": "CN1CCN(C(c2ccccc2)c2ccccc2)CC1", "cytotoxicity call": "inactive"}
{"smiles": "CCOC(=O)c1nonc1N", "cytotoxicity call": "inactive"}
{"smiles": "C[C@@H]1CN([C@@H](C)CO)C(=O)c2cc(NS(=O)(=O)c3ccc(Cl)cc3)ccc2O[C@@H](C)CCCCO[C@H]1CN(C)C(=O)c1ccccc1", "cytotoxicity call": "inactive"}
{"smiles": "Cc1noc(C)c1S(=O)(=O)N(C)C[C@H]1Oc2ccc(NC(=O)NC3CCCCC3)cc2CC(=O)N([C@H](C)CO)C[C@H]1C", "cytotoxicity call": "inactive"}
{"smiles": "O=C(CC(=O)N1CCOCC1)N1CCOCC1", "cytotoxicity call": "inactive"}
{"smiles": "COc1ccc(NC(=O)Nc2ccc3c(c2)C(=O)N([C@H](C)CO)C[C@H](C)[C@H](CN(C)C(=O)NC2CCCCC2)OCCCC[C@H](C)O3)cc1", "cytotoxicity call": "inactive"}
{"smiles": "COc1ccc(C(=O)O)cc1", "cytotoxicity call": "inactive"}
{"smiles": "Cc1ccc(S(=O)(=O)N(C)C[C@@H]2OCCCC[C@@H](C)Oc3ccc(NC(=O)Nc4ccccc4)cc3C(=O)N([C@@H](C)CO)C[C@@H]2C)cc1", "cytotoxicity call": "inactive"}
{"smiles": "C[C@@H](CO)N1CC[C@H](CN(C)Cc2ccc(Oc3ccccc3)cc2)Oc2c(NC(=O)c3ccncc3)cccc2C1=O", "cytotoxicity call": "inactive"}
{"smiles": "C[C@@H]1CN([C@H](C)CO)C(=O)c2cc(NC(=O)Nc3ccc(F)cc3)ccc2O[C@@H]1CN(C)Cc1ccc(C(F)(F)F)cc1", "cytotoxicity call": "inactive"}
{"smiles": "CCc1nc2ccc(C(=O)Nc3cc(-c4ccccc4)ccc3OC)cn2c1N(C)C(=O)Cc1ccccc1", "cytotoxicity call": "inactive"}
{"smiles": "C[C@@H]1CN([C@@H](C)CO)C(=O)c2cc(C#CC3CCCC3)cnc2O[C@H]1CN(C)S(=O)(=O)c1cccc(F)c1", "cytotoxicity call": "active"}
{"smiles": "CC(C)NC(=O)N(C)C[C@H]1Oc2ccc(NS(=O)(=O)c3cn(C)cn3)cc2CC(=O)N([C@@H](C)CO)C[C@@H]1C", "cytotoxicity call": "inactive"}
{"smiles": "CCC(=O)O[C@H]1[C@H](O[C@@H]2[C@@H](C)[C@H](O[C@H]3C[C@@](C)(OC)[C@@H](O)[C@H](C)O3)[C@@H](C)C(=O)O[C@H](CC)[C@@](C)(O)[C@H](O)[C@@H](C)C(=O)[C@H](C)C[C@@]2(C)O)O[C@H](C)C[C@@H]1N(C)C", "cytotoxicity call": "inactive"}
{"smiles": "C[C@H]1CN([C@@H](C)CO)C(=O)c2c(c3ccccc3n2C)-c2ccccc2CO[C@H]1CN(C)S(=O)(=O)c1ccc(C(F)(F)F)cc1", "cytotoxicity call": "inactive"}
{"smiles": "C[C@H]1CCCCO[C@@H](CN(C)CC2CCCCC2)[C@@H](C)CN([C@@H](C)CO)C(=O)c2cc(NC(=O)C3CCCCC3)ccc2O1", "cytotoxicity call": "inactive"}
{"smiles": "COc1ccc(S(=O)(=O)N(C)C[C@@H]2OCCCC[C@@H](C)Oc3ccc(NC(=O)Nc4ccc(C(F)(F)F)cc4)cc3C(=O)N([C@H](C)CO)C[C@@H]2C)cc1", "cytotoxicity call": "inactive"}
{"smiles": "C[C@H](CO)N1C[C@H](C)[C@@H](CN(C)C(=O)Nc2ccccc2)Oc2ccc(NC(=O)Cn3cnnn3)cc2C1=O", "cytotoxicity call": "inactive"}
{"smiles": "C[C@H]1CN([C@@H](C)CO)C(=O)c2cc(NC(=O)Nc3cccc4ccccc34)ccc2O[C@H]1CN(C)C(=O)Nc1ccc(F)cc1", "cytotoxicity call": "inactive"}
{"smiles": "C[C@@H]1CN([C@H](C)CO)C(=O)c2cc(NC(=O)c3ccncc3)ccc2O[C@@H]1CN(C)Cc1ccc(Oc2ccccc2)cc1", "cytotoxicity call": "inactive"}
{"smiles": "COc1ccc(CN(C)C[C@@H]2Oc3c(NC(=O)c4ccc(-c5nccs5)cc4)cccc3C(=O)N([C@H](C)CO)C[C@@H]2C)cc1", "cytotoxicity call": "inactive"}
{"smiles": "C[C@@H]1CN([C@H](C)CO)C(=O)c2cc(NS(=O)(=O)c3cccs3)ccc2O[C@@H](C)CCCCO[C@@H]1CN(C)Cc1ccc(C(F)(F)F)cc1", "cytotoxicity call": "inactive"}
{"smiles": "C[C@@H]1CCCCO[C@@H](CN(C)C(=O)Nc2ccc(C(F)(F)F)cc2)[C@@H](C)CN([C@H](C)CO)C(=O)c2cc(NC(=O)CCC(F)(F)F)ccc2O1", "cytotoxicity call": "inactive"}
{"smiles": "C[C@H](CO)N1C[C@H](C)[C@@H](CN(C)Cc2ccc3c(c2)OCO3)OCCCC[C@H](C)Oc2ccc(NC(=O)NC3CCCCC3)cc2C1=O", "cytotoxicity call": "inactive"}
{"smiles": "C[C@@H]1CCCCO[C@H](CN(C)S(=O)(=O)c2cccs2)[C@@H](C)CN([C@@H](C)CO)C(=O)c2cc(NC(=O)Nc3ccc(F)cc3)ccc2O1", "cytotoxicity call": "inactive"}
{"smiles": "Cc1ccc(S(=O)(=O)Nc2ccc3c(c2)C(=O)N([C@@H](C)CO)C[C@H](C)[C@H](CN(C)Cc2ccc(Cl)c(Cl)c2)O3)cc1", "cytotoxicity call": "inactive"}
{"smiles": "O=C(c1cccs1)N1c2ccccc2Sc2ccccc21", "cytotoxicity call": "inactive"}
{"smiles": "NC(Cc1ccc(O)c(O)c1)C(=O)O", "note": "(stereo unspecified)", "cytotoxicity call": "active"}
{"smiles": "C[C@@H]1CN([C@@H](C)CO)C(=O)c2cc(NC(=O)CCC(F)(F)F)ccc2O[C@@H](C)CCCCO[C@H]1CN(C)Cc1ccc(C(F)(F)F)cc1", "cytotoxicity call": "inactive"}
{"smiles": "C[C@@H]1CCCCO[C@H](CN(C)Cc2ccc(C(F)(F)F)cc2)[C@@H](C)CN([C@@H](C)CO)C(=O)c2cc(NC(=O)Cc3ccccc3)ccc2O1", "cytotoxicity call": "inactive"}
{"smiles": "COc1ccc(CN(C)C[C@H]2OCCCC[C@@H](C)Oc3ccc(NC(=O)Nc4ccc(OC)cc4)cc3C(=O)N([C@H](C)CO)C[C@@H]2C)cc1", "cytotoxicity call": "inactive"}
{"smiles": "NC[C@@H](O)c1ccc2ccccc2c1", "cytotoxicity call": "inactive"}
{"smiles": "COc1ccc(CN(C)C[C@H]2Oc3ccc(NC(=O)Nc4cccc5ccccc45)cc3CC(=O)N([C@H](C)CO)C[C@H]2C)cc1", "cytotoxicity call": "active"}
{"smiles": "C[C@H](CO)N1C[C@H](C)[C@@H](CN(C)Cc2ccc(Oc3ccccc3)cc2)Oc2ccc(NC(=O)C3CCCCC3)cc2CC1=O", "cytotoxicity call": "inactive"}
{"smiles": "O=C(CN1CCOCC1)N[C@@H]1CC[C@@H](CCn2cc(C3CCCC3)nn2)O[C@H]1CO", "cytotoxicity call": "inactive"}
{"smiles": "C[C@@H]1CN([C@H](C)CO)C(=O)c2cc(NC(=O)Nc3ccc(C(F)(F)F)cc3)ccc2O[C@@H](C)CCCCO[C@H]1CN(C)Cc1ccccc1", "cytotoxicity call": "active"}
{"smiles": "COc1ccc2c3c([nH]c2c1)[C@@H](CO)N(CC1CCCCC1)C[C@]13CN(C1)C(=O)Nc1cccc(c1)F", "cytotoxicity call": "inactive"}
